In PubChem BioAssay (Tox21) one finds Potency and outcome data, which are given here for seven molecules.

Inconclusive results are not listed. Where a structure was tested more than once in an assay, its records may differ in their call. Calls of active or inactive are those of the source. Unless noted, calls follow the shape of the dose curve; as a rule, active = well fitted curve in the direction sought with a large enough effect in the repeat runs; inconclusive = weak or mixed curves; inactive = no such curve, though single readings can be large; an effect the other way counts as inactive or inconclusive.

Experiment [1] in a line: qHTS assay to identify small molecule antagonists of the thyroid receptor (TR) signaling pathway - cell viability counter screen (AID 743064). Also: nearly all actives have a fitted effect of over 50% in size. Also: potency is read from the fitted curve at half-maximal effect. The gist of the method: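 Plate GH3.TRE-Luc cells; incubate 4 h at 37 °C; add compound, then T3 to 1 nM final; incubate 23.5 h; add CellTiter-Fluor; incubate 30 min at 37 °C, 5% CO2; read fluorescence.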
Background: Quantitative high-throughput screening tests each substance at several concentrations.

Experiment [2] in a line: qHTS assay to identify small molecule antagonists of the thyroid receptor (TR) signaling pathway (AID 743065). Also: nearly all actives have a fitted effect of over 55% in size. Also: potency is read from the fitted curve at half-maximal effect. The gist of the method: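 GH3.TRE-Luc rat pituitary cells (two TREs driving luciferase) were dosed with compound, then stimulated with 1 nM T3 (final) for 23.5 h at 37 C. ONE-Glo luminescence was the read-out, with CellTiter-Fluor fluorescence as the cytotoxicity counter-screen.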

For experiment [3], the system named is thyroid hormone receptor (rat, GH3 cells). Briefly: qHTS assay to identify small molecule agonists of the thyroid receptor (TR) signaling pathway (AID 743066; calls by dose curve).
Experiment [4] has as its target Estrogen receptor (Homo sapiens) (UniProt P03372). Briefly: qHTS assay to identify small molecule antagonists of the estrogen receptor alpha (ER-alpha) signaling pathway (AID 743069; active = well fitted curve in the direction sought with a large enough effect in the signal ratio in the repeat runs, not every such curve was filed as active; the % refers to the signal ratio). The gist of the method:
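Beta-lactamase FRET fluorescence is read after 2 hr at room temperature with LiveBLAzer B/G substrate. Before that, ER-alpha-bla HEK293 cells sit 4 hr after plating, then receive compound plus 17beta-estradiol and incubate 18 hr at 37C.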

Experiment [5] is described as follows: qHTS assay to identify small molecule antagonists of the estrogen receptor alpha (ER-alpha) signaling pathway - cell viability counter screen (AID 743074; calls by dose curve;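 also: HEK293 cells carrying ER-alpha-UAS-bla reporter stimulated with 17beta-estradiol; nearly all actives have a fitted effect of over 45% in size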).
The target in experiment [6] is Estrogen receptor (Homo sapiens) (UniProt P03372). Briefly: qHTS assay to identify small molecule agonists of the estrogen receptor alpha (ER-alpha) signaling pathway (AID 743075; calls by dose curve;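 also: HEK293 GripTite cells with ER-alpha and UAS-driven beta-lactamase reporter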).
Estrogen receptor (Homo sapiens), sequence (P03372 whole entry, looked up): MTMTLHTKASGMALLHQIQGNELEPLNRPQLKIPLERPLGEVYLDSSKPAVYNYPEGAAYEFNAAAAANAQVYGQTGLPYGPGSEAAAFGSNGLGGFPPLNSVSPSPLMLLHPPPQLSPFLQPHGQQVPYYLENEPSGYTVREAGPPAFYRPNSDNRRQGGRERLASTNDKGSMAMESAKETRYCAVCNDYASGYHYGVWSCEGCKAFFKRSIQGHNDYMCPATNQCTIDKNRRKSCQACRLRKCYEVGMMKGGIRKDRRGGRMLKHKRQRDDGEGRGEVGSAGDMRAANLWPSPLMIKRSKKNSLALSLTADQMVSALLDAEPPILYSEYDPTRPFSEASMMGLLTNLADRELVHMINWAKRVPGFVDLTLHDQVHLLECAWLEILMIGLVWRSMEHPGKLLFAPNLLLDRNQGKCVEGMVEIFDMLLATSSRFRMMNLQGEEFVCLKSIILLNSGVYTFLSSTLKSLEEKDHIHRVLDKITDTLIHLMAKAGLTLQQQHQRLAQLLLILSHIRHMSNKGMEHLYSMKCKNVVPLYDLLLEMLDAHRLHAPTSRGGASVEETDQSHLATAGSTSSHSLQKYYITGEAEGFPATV
For experiment [7] the target is unchanged. As to the kind of experiment: qHTS assay to identify small molecule agonists of the estrogen receptor alpha (ER-alpha) signaling pathway using the BG1 cell line (AID 743079). Also: nearly all actives have a fitted effect of over 20% in size. Also: potency is read from the fitted curve at half-maximal effect.
The nature of experiment [8]: qHTS assay to identify small molecule antagonists of the estrogen receptor alpha (ER-alpha) signaling pathway using the BG1 cell line (AID 743080; calls by dose curve;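 also: BG1 cells stimulated with 17beta-estradiol alongside compound; series mostly up to about 70 µM; nearly all actives have a fitted effect of over 25% in size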). An outline of the steps:
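BG1-Luc-4E2 cells (endogenous full-length ER-alpha, stable 4×ERE-luciferase) were starved 5 days in phenol-red-free medium with 10% charcoal-stripped FBS, plated 24 h, then given compound plus 17beta-estradiol for 21.5 h at 37 C; ONE-Glo luminescence read after 30 min.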

The nature of experiment [9]: qHTS assay to identify small molecule antagonists of the estrogen receptor alpha (ER-alpha) signaling pathway using the BG1 cell line - cell viability counter screen (AID 743081).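 Also: compound given together with 17beta-estradiol as the ER stimulus; series mostly up to about 70 µM; nearly all actives have a fitted effect of over 45% in size.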
The target of the next experiment is Aromatase (Homo sapiens) (UniProt P11511). Briefly: qHTS assay to identify aromatase inhibitors (AID 743083). Also: series mostly up to about 70 µM; nearly all actives have a fitted effect of over 55% in size.
Aromatase (Homo sapiens), sequence (P11511 whole entry, looked up): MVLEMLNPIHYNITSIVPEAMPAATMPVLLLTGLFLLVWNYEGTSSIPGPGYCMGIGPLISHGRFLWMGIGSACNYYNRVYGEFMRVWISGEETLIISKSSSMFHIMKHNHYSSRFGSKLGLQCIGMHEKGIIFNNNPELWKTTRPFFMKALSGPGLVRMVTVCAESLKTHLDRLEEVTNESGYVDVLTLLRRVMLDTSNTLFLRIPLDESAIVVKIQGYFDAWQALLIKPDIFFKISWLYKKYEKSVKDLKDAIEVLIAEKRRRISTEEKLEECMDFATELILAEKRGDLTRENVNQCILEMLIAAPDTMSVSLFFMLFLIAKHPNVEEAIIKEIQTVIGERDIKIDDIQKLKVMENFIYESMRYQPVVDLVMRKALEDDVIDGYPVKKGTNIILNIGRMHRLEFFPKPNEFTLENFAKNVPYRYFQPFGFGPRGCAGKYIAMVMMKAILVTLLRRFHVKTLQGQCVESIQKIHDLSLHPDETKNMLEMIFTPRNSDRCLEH
Experiment [10] can be described thus: qHTS assay to identify aromatase inhibitors - cell viability counter screen (AID 743084).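 Also: cells stimulated with testosterone during compound exposure; nearly all actives have a fitted effect of over 55% in size.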
Experiment [11] is described as follows: qHTS assay to identify small molecule that activate the aryl hydrocarbon receptor (AhR) signaling pathway - cell viability counter screen (AID 743086).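 Also: HepG2 liver cells carrying the AhR DRE luciferase reporter; series mostly up to about 70 µM; nearly all actives have a fitted effect of over 45% in size.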 The gist of the method:
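HepG2-AhR-luc (HG2L7.5c1) cells, 4000/well, treated 24 h at 37 C with compound; viability measured as CellTiter-Fluor fluorescence after 30 min in the same wells as the luciferase read.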

The target of experiment [12] is Peroxisome proliferator-activated receptor gamma (Homo sapiens) (UniProt P37231). As to the kind of experiment: qHTS assay to identify small molecule agonists of the peroxisome proliferator-activated receptor gamma (PPARg) signaling pathway (AID 743094; active = well fitted activation curve with a large enough effect in the signal ratio in the repeat runs, not every such curve was filed as active; the % refers to the signal ratio). The gist of the method:
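Fluorescence-based beta-lactamase readout in HEK293H PPARg UAS-bla cells after 17 h compound exposure (37C) and 1 h B/G FRET substrate incubation at room temperature.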

Experiment [13] has the same target. Briefly: qHTS assay to identify small molecule antagonists of the peroxisome proliferator-activated receptor gamma (PPARg) signaling pathway (AID 743191; calls by dose curve; also: nearly all actives have a fitted effect of over 30% in size; also: potency is read from the fitted curve at half-maximal effect). The gist of the method:
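GeneBLAzer PPARg UAS-bla HEK293H cells, 5 h post-plating, exposed to compounds 17 h at 37C. LiveBLAzer B/G FRET substrate added for 1 h at room temperature; beta-lactamase reporter read by fluorescence intensity.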

Experiment [14] is described as follows: qHTS assay to identify small molecule antagonists of the peroxisome proliferator-activated receptor gamma (PPARg) signaling pathway - cell viability counter screen (AID 743194). Also: nearly all actives have a fitted effect of over 55% in size. The gist of the method:
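Cytotoxicity counter screen in PPARg-bla HEK293H cells, same wells as reporter assay. Compounds plus 50 nM rosiglitazone (final) for 17 h at 37 C, then viability read by CellTiter-Glo luminescence.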

A short description of experiment [15]: qHTS assay for small molecule agonists of the antioxidant response element (ARE) signaling pathway (AID 743202; active = well fitted activation curve with a large enough effect in the signal ratio in the repeat runs, not every such curve was filed as active; the % refers to the signal ratio; also: potency is read from the fitted curve at half-maximal effect). The gist of the method:
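HepG2 ARE-bla reporter line, 2,000 cells/well; 5 h preincubation 37 C/5% CO2; compound (DMSO) 16 h 37 C; B/G FRET substrate 2 h RT; fluorescence intensity.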

Experiment [16] can be described thus: qHTS assay for small molecule agonists of the antioxidant response element (ARE) signaling pathway - cell viability counter screen (AID 743203; calls by dose curve; also: nearly all actives have a fitted effect of over 55% in size). An outline of the steps:
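Parallel cytotoxicity read-out for the ARE-bla screen: HepG2 reporter cells, 16 hrs with compounds, then CellTiter-Glo luminescence.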

Experiment [17] can be described thus: qHTS assay for small molecule activators of the heat shock response signaling pathway - cell viability counter screen (AID 743209). Also: nearly all actives have a fitted effect of over 50% in size. The gist of the method:
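To flag cytotoxic compounds, HSE-bla HeLa cells plated at 1500 cells/well were dosed for 5 h at 37 C, followed by the reporter FRET read and then CellTiter-Glo, with luminescence recorded 30 min after reagent addition.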

Experiment [18] can be described thus: qHTS assay for small molecule activators of the heat shock response signaling pathway (AID 743210; active = well fitted activation curve with a large enough effect in the signal ratio in the repeat runs, with a control signal flat, not every such curve was filed as active; the % refers to the signal ratio;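 also: HeLa cells with beta-lactamase reporter driven by heat shock elements; series mostly up to about 63 µM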). An outline of the steps:
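Beta-lactamase reporter read-out: FRET substrate fluorescence after 2.5 h at RT, following 5 h compound treatment at 37 C of HeLa cells carrying HSE-driven bla reporter; quantitative HTS format.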

Experiment [19] has as its target Aryl hydrocarbon receptor (Homo sapiens) (UniProt P35869). As to the kind of experiment: qHTS assay to identify small molecule that activate the aryl hydrocarbon receptor (AhR) signaling pathway (AID 743085).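 Also: HG2L7.5c1 human HepG2 liver cells with stably integrated DRE-driven firefly reporter; series mostly up to about 70 µM; nearly all actives have a fitted effect of over 15% in size.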 An outline of the steps: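 Steps: seed HepG2-AhR-luc cells; allow 5 h at 37C; pin-transfer test compound or vehicle; incubate 24 h at 37C; add viability dye (30 min, 37C) and read fluorescence; add luciferase substrate (30 min, RT) and read luminescence.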

Peroxisome proliferator-activated receptor gamma (Homo sapiens), sequence (P37231 whole entry, looked up): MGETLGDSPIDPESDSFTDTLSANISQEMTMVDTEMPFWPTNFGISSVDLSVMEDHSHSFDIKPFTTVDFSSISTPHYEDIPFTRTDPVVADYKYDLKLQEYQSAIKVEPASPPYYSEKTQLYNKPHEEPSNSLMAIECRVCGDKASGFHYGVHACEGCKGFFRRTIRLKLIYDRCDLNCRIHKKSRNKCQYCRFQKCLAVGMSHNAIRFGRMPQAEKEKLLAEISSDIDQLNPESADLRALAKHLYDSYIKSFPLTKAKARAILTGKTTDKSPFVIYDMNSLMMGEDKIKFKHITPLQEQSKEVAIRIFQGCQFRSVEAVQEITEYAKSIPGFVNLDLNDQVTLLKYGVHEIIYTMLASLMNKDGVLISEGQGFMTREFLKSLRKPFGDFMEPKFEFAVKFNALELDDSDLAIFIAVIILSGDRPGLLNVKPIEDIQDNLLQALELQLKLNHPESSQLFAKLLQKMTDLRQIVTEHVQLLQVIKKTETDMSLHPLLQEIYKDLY
Aryl hydrocarbon receptor (Homo sapiens), sequence (P35869 whole entry, looked up): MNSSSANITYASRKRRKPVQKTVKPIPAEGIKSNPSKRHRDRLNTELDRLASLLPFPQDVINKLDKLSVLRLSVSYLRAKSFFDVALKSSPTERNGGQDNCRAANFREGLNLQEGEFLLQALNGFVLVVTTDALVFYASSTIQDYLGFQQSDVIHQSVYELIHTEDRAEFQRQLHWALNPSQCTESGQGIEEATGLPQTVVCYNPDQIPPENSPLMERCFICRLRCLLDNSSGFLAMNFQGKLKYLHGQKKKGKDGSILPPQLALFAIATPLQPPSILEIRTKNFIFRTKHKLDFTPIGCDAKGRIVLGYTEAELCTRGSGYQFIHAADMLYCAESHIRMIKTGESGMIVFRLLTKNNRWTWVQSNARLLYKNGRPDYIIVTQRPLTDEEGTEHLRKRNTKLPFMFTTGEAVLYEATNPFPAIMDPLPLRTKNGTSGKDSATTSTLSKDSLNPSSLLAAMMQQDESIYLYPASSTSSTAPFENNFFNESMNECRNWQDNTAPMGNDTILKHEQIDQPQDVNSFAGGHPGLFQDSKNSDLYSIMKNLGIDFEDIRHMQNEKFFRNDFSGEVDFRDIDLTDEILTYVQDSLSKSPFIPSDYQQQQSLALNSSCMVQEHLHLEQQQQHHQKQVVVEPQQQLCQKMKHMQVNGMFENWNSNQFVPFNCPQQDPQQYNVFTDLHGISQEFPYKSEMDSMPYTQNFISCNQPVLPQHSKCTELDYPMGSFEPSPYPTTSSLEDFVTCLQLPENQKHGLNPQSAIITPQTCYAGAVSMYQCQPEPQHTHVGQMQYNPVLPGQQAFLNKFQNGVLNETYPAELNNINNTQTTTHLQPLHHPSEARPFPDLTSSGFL

Regarding `CCOC(=O)CC(=O)c1cc(F)c(Cl)nc1Cl`, the Potency result in experiment [1], in [2], in experiment [3], in experiment [4], in experiment [6] and in [7] was “inactive” in each case. Further, the Potency entry (in experiment [8]; in experiment [9]; in the experiment with Aromatase (Homo sapiens); in experiment [10]; in experiment [11]; in experiment [12]) was “inactive” each time. Further, the Potency entry in experiment [13], in experiment [14], in experiment [15], in [16] and in experiment [17] was “inactive” throughout. The result in experiment [5] and in [18] was inactive.
For `Cc1ccc(C(=O)C(C)CN2CCCCC2)cc1` (stereo not drawn), the Potency entry in experiment [1], in experiment [2], in experiment [3], in [4], in experiment [6] and in experiment [8] was “inactive” in each case. In addition, the Potency entry (in experiment [9]; with Aromatase (Homo sapiens); in [10]; in experiment [19]; in experiment [11]; in [12]) was “inactive” in each case. Further, the Potency entry in [16] and in experiment [17] was “inactive” each time. Moreover, the molecule was classed as inactive in [5] and in [18]. The Potency was 26.6 µM (active) and inactive in experiment [7]; 23.7 µM (active) in experiment [15].
As to `CCCCCCCCCCCCCCC1CO1` (stereo not drawn), the Potency result in [1], in experiment [2], in [3], in experiment [4], in experiment [6] and in [7] was “inactive” in each case. Moreover, the Potency result (in [8]; in experiment [9]; with Aromatase (Homo sapiens); in experiment [10]; in [19]; in [11]) was “inactive” in each case. Besides, the Potency entry in [12], in experiment [13], in experiment [15] and in experiment [16] was “inactive” throughout. Besides, the molecule was classed as inactive in [5] and in experiment [18].
As to `O=C(Nc1ccccc1)OCC(CN1CCCCC1)OC(=O)Nc1ccccc1` (stereo not drawn), the Potency in experiment [1] is 10.1 µM (active); in [2] it was 10.1 µM (active); in [13], 16.8 µM (active). In addition, the Potency entry in experiment [3], in experiment [4], in [6], in experiment [7], in [8] and in experiment [9] was “inactive” throughout. Also, the Potency result (with Aromatase (Homo sapiens); in [10]; in experiment [19]; in [11]; in experiment [14]; in experiment [16]) was “inactive” throughout. Further, the Potency entry in experiment [17] is “inactive”. In addition, the molecule was classed as inactive in [5] and in experiment [18].
Take `O=C(NN1CCCC1)NS(=O)(=O)c1ccc(Cl)cc1`: the Potency entry in experiment [1], in experiment [2], in [3], in experiment [4], in experiment [6] and in experiment [7] was “inactive” throughout. For the same molecule, the Potency entry (in experiment [8]; with Aromatase (Homo sapiens); in experiment [10]; in [19]; in experiment [11]; in experiment [12]) was “inactive” throughout. The Potency result in experiment [13], in experiment [15], in experiment [16] and in [17] was “inactive” each time. Further, the result in experiment [5] and in experiment [18] was inactive.
Turning to `CCOC(=O)CC(C)C`, the Potency entry in experiment [1], in experiment [2], in experiment [3], in [4], in [6] and in [7] was “inactive” each time. The Potency entry (in [8]; in [9]; with Aromatase (Homo sapiens); in [10]; in experiment [19]; in [11]) was “inactive” throughout. The Potency result in experiment [12], in [13], in [15], in experiment [16] and in experiment [17] was “inactive” in each case. In addition, the molecule was classed as inactive in experiment [5] and in experiment [18].
For `CC(=O)N(O)CCCCCNC(=O)CCC(=O)N(O)CCCCCNC(=O)CCC(=O)N(O)CCCCCN`, the Potency result in experiment [1], in experiment [2], in experiment [3], in experiment [4], in experiment [6] and in experiment [7] was “inactive” each time. Further, the Potency result (in experiment [8]; in experiment [9]; with Aromatase (Homo sapiens); in [10]; in experiment [19]; in experiment [11]) was “inactive” each time. The Potency result in [12], in experiment [14], in experiment [16] and in [17] was “inactive” each time. For the same molecule, the result in experiment [5] and in experiment [18] was inactive.
